Source: PubChem BioAssay
Sampled rows, rich in hits. Any-hit rate of the full collection: about 7.9%.
LASV entry inh – inhibitors of Lassa virus binding or cell entry; Potency, µM (top dose mostly 37.9 µM), most hits filed as inhibitors; actives 1.2% (n = 300,000); Lassa virus pseudotype entry inhibition, cell reporter; AID 540256; calls by dose curve; tested in HEK293 cells; also: nearly all actives have a fitted effect of over 50% in size
HCV inh – inhibitors of hepatitis C virus infection. Huh7.5.1 HCVcc-Cre infection, luciferase reporter, 44 h. Potency, µM (series often up to 41.8 µM), hits mostly inhibitors. actives 3.4% (n = 340,000). AID 651820; active = well fitted inhibition curve with a large enough effect; inconclusive = small, poorly fitted or top-dose-only effect, or another doubt; inactive = no such curve, though single readings can be large or run the other way
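After 44 h co-culture of compound, cells and HCVcc-Cre (~0.5 moi), substrate is added for 15 min at room temperature and luciferase measured over 15 sec. Cells were seeded at 1,000/well and pre-cultured 4 h.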
HCMV inh – inhibitors of human cytomegalovirus | HFF cells, HCMV-luciferase reporter, 72 h; hits give low values | activity change, negative = inhibition, % at 57.5 µM | actives 4.5% (n = 410,000); in the data active = activity change below about -60%; inconclusive = no clear call, values can overlap the other calls; inactive = above about -39%
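After 16 h attachment at 37C, HFF cells received test compound and HCMV-luciferase (1 PFU/cell); reporter luminescence read 72 h later, data normalized against buffer-only and known inhibitor Salinomycin.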
Marburg entry inh – blocks Marburg virus binding to or entry into cells | Potency, µM (top dose mostly 37.8 µM), most hits filed as inhibitors | Marburg virus pseudotyped entry inhibition, cell reporter | actives 1.8% (n = 300,000); calls by dose curve; tested in HEK293 cells
FMDV antiviral – blocks foot and mouth disease virus; actives 1.2% (n = 410,000); FMDV antiviral cell-based qHTS; Potency, µM (series often up to 57.9 µM), actives largely listed as inhibitors; calls by dose curve; tested in HEK293T cells; also: read-out not given here; nearly all actives have a fitted effect of over 45% in size
Large screens that a line does not name were inactive; ! = not confirmed by another sample.

Cc1ccc(-n2c(=O)c3c4c(sc3n(CC(=O)C(C)(C)C)c2=O)CCCCC4)cc1C	none (no result: HCV inh)
COc1ccc(N=C2SCC(c3ccc(C)cc3)=NN2CCO)cc1	LASV entry inh inconclusive, Marburg entry inh inconclusive
COc1ccc(C(=O)NC(c2ccccc2Cl)c2cc(Cl)c3cccnc3c2O)cc1 (stereo not given)	LASV entry inh inconclusive, HCMV inh -98.0 (no result: HCV inh, Marburg entry inh)
NC(=O)c1cc(-c2ccccc2)sc1NC(=O)CN1CCCCC1	LASV entry inh inconclusive, HCV inh 13µM, Marburg entry inh 6.3µM
COc1ccc(/C=N/NC(=S)Nc2cc(S(=O)(=O)N3CCOCC3)ccc2N2CCOCC2)cc1O	LASV entry inh inconclusive, HCV inh 10µM, Marburg entry inh inconclusive, FMDV antiviral inconclusive
COc1ccc(-c2cc(OC)c3ccccc3n2)cc1	HCV inh inconclusive
Cn1cccc1C(=O)N1CCC2(CC1)CCN(c1cccc(-c3ccccc3)c1)CC2	none (no result: LASV entry inh, HCV inh, HCMV inh, Marburg entry inh)
O=[N+]([O-])/C=C/c1c(Cl)cccc1Cl	HCV inh 8.91µM, Marburg entry inh 10µM, FMDV antiviral 7.94µM
Cc1cccc(NC(=O)c2ccc(C3SCC(=O)N3CCc3ccccc3)cc2)c1C (stereo not given)	LASV entry inh inconclusive, HCV inh inconclusive, HCMV inh -72, Marburg entry inh inconclusive, FMDV antiviral inconclusive
O=C(c1ccco1)N1CCN(C(=O)c2ccco2)C1=S	LASV entry inh inconclusive, HCV inh inconclusive, Marburg entry inh inconclusive, FMDV antiviral 31.6µM
COc1ccccc1C(=O)Nc1ccc2c(c1)OCCO2	LASV entry inh inconclusive, Marburg entry inh inconclusive
NC(=O)C1CCN(c2nc(-c3ccccc3F)cs2)CC1	none (no result: LASV entry inh, HCV inh, Marburg entry inh)
COc1ccc(NS(=O)(=O)c2ccc(C)c(C(=O)N(C)CCc3ccc(OC)c(OC)c3)c2)cc1	LASV entry inh inconclusive, HCV inh inconclusive
NC(=O)C1CCN(c2nc(-c3ccccc3Br)cs2)CC1	HCMV inh -73.7 (no result: LASV entry inh, HCV inh, Marburg entry inh)
Cc1c(C(=O)NC(=S)Nc2ccccc2N2CCCC2)cccc1[N+](=O)[O-]	HCV inh 3.5µM, FMDV antiviral inconclusive
Cc1ccc(Nc2ccc(N3CCN(C(=O)c4ccc([N+](=O)[O-])cc4)CC3)nn2)cc1	none (no result: HCV inh, Marburg entry inh)
O=C(CC1Nc2c3ccccc3nc(=S)n2C1=O)NC1CCCCC1 (stereo not given)	HCMV inh -63.9 (no result: LASV entry inh, HCV inh, Marburg entry inh, FMDV antiviral)
COc1ccc(CCNC(=O)CCSc2nc(-c3ccco3)cc(C(F)(F)F)n2)cc1OC	HCV inh 5.62µM, Marburg entry inh inconclusive
O=C(N[C@@H]1c2ccccc2C2(CCN(C(=O)c3cc4ccccc4oc3=O)CC2)[C@H]1O)c1cccnc1	none (no result: LASV entry inh, HCV inh, HCMV inh, Marburg entry inh)
Cc1ccc(Cl)cc1N(C)C(=O)c1noc2c1CCCCC2	HCMV inh -64.3 (no result: HCV inh, Marburg entry inh)
CC(C)(C)NNC(=S)Nc1ccc(S(=O)(=O)N2CCOCC2)cc1	none
CCCSc1ncc(Cl)c(C(=O)Nc2ccc(S(=O)(=O)N3CC(C)OC(C)C3)cc2)n1 (stereo not given)	HCV inh 10µM, HCMV inh -68, Marburg entry inh inconclusive
Clc1ccccc1-c1cnc2sc(NCc3ccc4c(c3)OCO4)nn12	none (no result: LASV entry inh, HCV inh, Marburg entry inh)
S=C(NCc1ccccn1)NN=Cc1ccccn1	LASV entry inh 12.6µM, HCV inh inconclusive, HCMV inh -98.7, Marburg entry inh inconclusive
CCCCNC(=O)C1c2cc(OC)c(OC)cc2C(=O)N(C)C1c1cccs1 (stereo not given)	none
O=C(CCCc1nc2ccccc2s1)N1CCN(S(=O)(=O)c2cccs2)CC1	LASV entry inh inconclusive, HCV inh inconclusive, Marburg entry inh 10µM, FMDV antiviral inconclusive
CC1(C)Cc2c(cnn2-c2ccc(F)cc2)C(NC(=O)c2ccco2)C1 (stereo not given)	none
O=C(Nc1cccc(F)c1)C1CCCN(S(=O)(=O)c2cccc3cccnc23)C1 (stereo not given)	HCV inh inconclusive, FMDV antiviral inconclusive
CC(C)(C)c1nc(SCC(=O)NCc2ccco2)c2ccccc2n1	HCV inh inconclusive, HCMV inh -88
COc1ccc2c(c1)CCc1c(C(=O)Nc3c(C)nn(Cc4c(Cl)cccc4Cl)c3C)noc1-2	HCMV inh -91.7 (no result: HCV inh)
Cc1ccc(-c2cc(C(=O)N3CCCc4ccccc43)c3ccccc3n2)cc1	Marburg entry inh inconclusive
O=C(C[n+]1cc(-c2ccccc2)n2c1CCCCC2)c1ccc(Cl)cc1	none
CCc1ccc(S(=O)(=O)/N=C2\C=C(Nc3ccc(O)cc3)C(=O)c3ccccc32)cc1	LASV entry inh 4.5µM, HCV inh inconclusive, Marburg entry inh inconclusive, FMDV antiviral 35µM (no result: HCMV inh)
COCC(C)NC(=O)C1CC(c2cccc(Br)c2)=NO1 (stereo not given)	HCV inh 3.2µM
CCCCn1c(SCC(=O)NCc2ccco2)nc2ccccc2c1=O	HCV inh inconclusive
COc1ccc(-c2cc3cc(OC)c(OC)cc3c(C)n2)cc1	HCV inh 14µM
CCOC(=O)c1c(NC(=O)/C=C/c2ccc(C(C)C)cc2)sc2c1CCC2	LASV entry inh inconclusive (no result: HCV inh, Marburg entry inh)
Cc1ccc(CSc2ncn(-c3ccccc3)n2)cc1	LASV entry inh inconclusive
O=C(NCc1nnc(SCC(=O)N2CCCCCC2)o1)c1ccccc1F	none
COc1ccccc1NC(=S)N(Cc1ccco1)Cc1cc2cc(C)c(C)cc2[nH]c1=O	LASV entry inh inconclusive, HCV inh inconclusive, HCMV inh -61.9, Marburg entry inh inconclusive
CCCN(C)C1CN(Cc2cn(Cc3cccc(C(F)(F)F)c3)nn2)S(=O)(=O)C1 (stereo not given)	HCMV inh -100 (no result: LASV entry inh, HCV inh, Marburg entry inh)
O=C(Nc1ccc(N2CCOCC2)c(Cl)c1)c1c(F)c(F)c(F)c(F)c1F	HCV inh 8.91µM, FMDV antiviral inconclusive
COc1cc(CN(C(=O)c2ccccc2)c2ccccn2)cc(OC)c1OC	none (no result: HCV inh)
CCn1cc(C(=O)NCCCOC(C)C)c(=O)c2cc(S(=O)(=O)N3CCc4ccccc4C3)ccc21	none (no result: HCV inh)
CCN1C(=O)CCC(C(=O)O)C1c1ccc(OC)cc1 (stereo not given)	none
CC(=O)Nc1ccc(S(=O)(=O)c2ccnc3cc(Cl)ccc23)cc1	HCMV inh -83, FMDV antiviral 32µM (no result: LASV entry inh, HCV inh, Marburg entry inh)
Cc1c(C(=O)N2CC[C@@H]3CCCC[C@H]3C2)sc2ncnc(NCCc3ccccn3)c12	none (no result: LASV entry inh, HCV inh, HCMV inh, Marburg entry inh)
COC(=O)c1cc(S(=O)(=O)NCc2ccccc2Cl)c[nH]1	none (no result: LASV entry inh, HCMV inh, Marburg entry inh)
